Reference: PubChem BioAssay (NCATS)
Results filed as inconclusive are left out. The source made the active and inactive calls. Calls follow the shape of the dose curve; as a rule, active = well fitted cell-killing curve with a large enough effect; inconclusive = small, poorly fitted or top-dose-only effect, or effect the other way; inactive = no such curve, though single readings can be large or run the other way.

Assay: qHTS of pediatric cancer cell lines to identify multiple opportunities for drug repurposing: Confirmatory screen for Rh30 cells (AID 1347126); also: nearly all actives have a fitted effect of over 55% in size
Conditions: Rh30 rhabdomyosarcoma cell viability; series mostly up to 45.9 µM; activity change, negative = cytotoxic: at the top concentration
Excerpt: Drug repurposing or repositioning has been offered as a strategy for drug development in oncology programs. This approach has special potential for childhood cancers and other rare or orphan diseases, where the expected return on new drug development has been a disincentive to pharmaceuticals.
In this project we exploit the poly-pharmacology of drugs to discover new indications via phenotypic screening of a panel of 19 well-characterized cell lines derived from solid tumors seen in children and adolescents. The goal is to identify approved drugs with previously unrecognized anticancer properties that has the potential to reveal new mechanisms and biological processes involved in carcinogenesis or drug resistance. We employed a titration-based paradigm (quantitative high-throughput screening or qHTS), where all compounds were tested at multiple concentrations for their effect on cell viability. Concentration-response curves (CRCs) were derived directly from the primary screen, and both potency and efficacy values were used to identify compounds with robust bioactivity profiles. We screened the NIH Chemical Genomics Center (NCGC) Pharmaceutical Collection (NPC) and Mechanism Interrogation Plate (MIPE) small molecule collections of approved and investigational compounds against these cell lines; and measured metabolically active cells after 48 hours of compound treatment as a proxy for cell viability.
Assay Submitter: Nathalia J. Martinez, National Center for Advancing Translational Sciences, National Institutes of Health, Rockville, MD, USA; email: natalia.martinez@nih.gov
[1] Shen, M et al. Quantitative high-throughput phenotypic screening of pediatric cancer cell lines identifies multiple opportunities for drug repurposing. Oncotarget 2017 Dec 19;9(4):4758-4772. PMID 29435139.
The cells were obtained from University of North Carolina (UNC), Pediatric Preclinical Testing Program (PPT), and Coriell Institute (CI).
qHTS cell viability assay:
Cells were assayed in growth media at a density of 500-1,000 cells/well. Five microliters of cells were dispensed into 1,536-well, white, solid-bottom, TC-treated plates (Greiner Bio One) using a multidrop dispenser and incubated at 37 degrees C, 5% CO2, under a humidified atmosphere for 5 hours. Twenty-three nanoliters of compounds and controls (neutral control DMSO or positive control bortezomib at final concentration of 2.3 µM) were subsequently transferred by Kalypsys pintool. For primary screens, the MIPE collection was tested at 11-point dilutions (final concentrations range from 0.78 nM to 46 µM) and the NPC collection at 8-point dilutions (final concentrations range from 0.59 nM to 46 µM). Compounds tested in follow-up screens were assayed at 11-point dilutions. Cells were incubated for 48 hours, followed by addition of 3 µL of CellTiter-Glo (Promega). After a 15 min incubation at room temperature, samples were analyzed for luminescence intensity using a ViewLux High-throughput CCD imager equipped with clear filters.
% is scaled to controls: 0 for no effect and ±100 for the full control effect; potency is read from the fitted curve at half-maximal effect.

| SMILES | Potency | activity change, negative = cytotoxic |
| --- | --- | --- |
| CC(=O)[C@@]1(O)CC[C@H]2[C@@H]3C[C@H](C)C4=CC(=O)CC[C@]4(C)[C@H]3CC[C@@]21C | 0.414 µM (active) | – |
| CCc1cc2cc(OC)c(OC)cc2c(Cc2ccccc2)n1 | – | -7.27% (inactive) |
| O=c1[nH]sc2cc(Cl)ccc12 | 6.57 µM (active) | – |
| CC[C@@]1(O)C(=O)OCc2c1cc1n(c2=O)Cc2c-1nc1ccccc1c2/C=N/OC(C)(C)C | 0.522 µM (active) | – |
| Cc1ccc(C(=O)Oc2ccc(C(O)CNC(C)(C)C)cc2OC(=O)c2ccc(C)cc2)cc1 (stereo not given) | – | -10.6% (inactive) |
| CCCCC(CC)CNC(=O)CC(C)OC(=O)CCC(=O)O (stereo not given) | – | 5.34% (inactive) |
| Cc1cc(OCCOCC[N+](C)(C)Cc2ccccc2)ccc1C(C)(C)CC(C)(C)C | 13.1 µM (active) | – |
| CCC(=O)O[C@]1(C(=O)COC)[C@@H](C)C[C@H]2[C@@H]3CCC4=CC(=O)C=C[C@]4(C)C3(F)[C@@H](O)C[C@@]21C (stereo not given in full) | – | -0.421% (inactive) |
| CCOC(=O)O[C@]1(C(=O)OCCl)CC[C@H]2[C@@H]3CCC4=CC(=O)C=C[C@]4(C)[C@H]3[C@@H](O)C[C@@]21C | – | 2.61% (inactive) |
| CN(C)CCN(Cc1ccsc1)c1ccccn1 | – | 7.93% (inactive) |
| CCCCC(=O)OCC(=O)[C@H]1[C@H](C)C[C@H]2[C@@H]3C[C@H](F)C4=CC(=O)C=C[C@]4(C)[C@@]3(F)[C@@H](O)C[C@@]21C | 14.7 µM (active) | – |
| CC(=O)O[C@@H]1C(=O)O[C@@H]2[C@H]1OC(=O)[C@@H]2OC(C)=O | 5.85 µM (active) | – |
| Nc1ccc2cc3ccc(N)cc3nc2c1 | 7.37 µM (active) | – |
| CO[C@@H]1[C@@H](OC)[C@H](C)[C@@](O)(CC(=O)O)O[C@H]1[C@H](C)[C@H]1O[C@@]2(CC[C@@](C)([C@H]3CC[C@@](C)([C@@H]4O[C@@H]([C@H]5O[C@](C)(O)[C@H](C)C[C@@H]5C)C[C@@H]4OC4C[C@H](OC)[C@@H](OC)[C@H](C)O4)O3)O2)C[C@H](O)[C@H]1C (stereo not given in full) | 7.37 µM (active) | – |
| CCC1(c2cnc[nH]2)Cc2ccccc2C1 | 10.4 µM (active) | – |
| C[C@]12CCC(=O)C=C1CC[C@@H]1[C@@H]2[C@@H](O)C[C@@]2(C)[C@H]1CC[C@]2(O)C(=O)COC(=O)CCC(=O)O | – | 0% (inactive) |
| N=C(N)c1ccc(OCCCOc2ccc(C(=N)N)cc2)cc1 | – | 14.7% (inactive) |
| CCCC(=O)O[C@]1(C(=O)CCl)[C@@H](C)C[C@H]2[C@@H]3CCC4=CC(=O)C=C[C@]4(C)[C@@]3(F)C(=O)C[C@@]21C | – | -9.65% (inactive) |
| Cc1nc(N)nc(N)c1-c1ccc(Cl)c(Cl)c1 | – | -45.1% (inactive) |
| Nc1c2ccccc2nc2ccccc12 | 7.37 µM (active) | – |
